Reference: PubChem BioAssay (NCATS)
Results filed as inconclusive are left out. A number with no mark means an inactive call. Active and inactive are the calls of the source. The call rests on the fitted dose curve; in most records, active means well fitted inhibition curve with a large enough effect; inconclusive means small, poorly fitted or top-dose-only effect, or effect the other way; inactive means flat fitted curve, though single readings scatter.

biological target: ATP-dependent 6-phosphofructokinase (Trypanosoma brucei brucei) (UniProt O15648); assay: qHTS Assay to Find Inhibitors of T. brucei phosphofructokinase: hit validation (AID 492961);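 on activity change, negative = inhibition: luminescence reports ADP formed as PFK phosphorylates fructose-6-phosphate with ATP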; conditions: T. brucei PFK, ADP-Glo luminescence; series mostly up to 51.4 µM; activity change, negative = inhibition: at the top concentration
Sequence (O15648 whole entry, looked up): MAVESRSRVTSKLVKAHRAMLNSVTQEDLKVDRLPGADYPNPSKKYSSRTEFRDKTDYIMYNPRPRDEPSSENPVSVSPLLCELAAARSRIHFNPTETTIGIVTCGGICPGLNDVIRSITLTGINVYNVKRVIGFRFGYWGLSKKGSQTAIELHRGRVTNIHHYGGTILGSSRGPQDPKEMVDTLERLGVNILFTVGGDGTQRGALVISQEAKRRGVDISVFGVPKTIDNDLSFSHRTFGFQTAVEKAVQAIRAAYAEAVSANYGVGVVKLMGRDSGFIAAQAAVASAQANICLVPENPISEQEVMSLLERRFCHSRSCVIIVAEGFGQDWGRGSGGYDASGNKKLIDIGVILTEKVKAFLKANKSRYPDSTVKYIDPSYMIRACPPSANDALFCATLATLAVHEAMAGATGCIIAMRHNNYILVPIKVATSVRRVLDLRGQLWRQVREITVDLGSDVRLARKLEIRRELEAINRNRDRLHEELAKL
Source text: NIH Molecular Libraries Probe Production Network [MLPCN] NIH Chemical Genomics Center [NCGC] Grant: 1 R03 MH092153-01 PI Name: Malcolm Walkinshaw, University of Edinburgh NCGC Assay Overview: Various species of the protozoan family Trypanosomatidae are responsible for a range of serious human diseases in tropical and subtropical areas of the world. […] Many of the disorders caused by trypanosomatids are fatal if left untreated, but most currently used drugs are inefficient and toxic. […] Oxidative metabolism involving the mitochondrial tricarboxylic acid cycle and oxidative phosphorylation are repressed in these parasites, and recent RNA interference (RNAi) experiments have shown that even partial depletion of certain individual glycolytic enzymes can lead to the death of cultured parasites. One such glycolytic enzyme, phosphofructokinase (PFK), catalyzes the formation of fructose-1,6-bisphosphate (F1,6BP) and ADP from fructose-6-phosphate (F6P) and ATP, and in many metabolic circumstances makes an important contribution to the control of flux through the glycolytic pathway. As a specific glycolytic target, PFK is particularly attractive as it catalyzes the first irreversible step in glycolysis, and structural and kinetic studies have shown very substantial and essential differences from corresponding host enzymes, allowing for the discovery of parasite-selective inhibitors. The goal of this screen is to find small-molecule inhibitors of T. brucei PFK using a biochemical assay that measures PFK activity as a function of ADP production. A luminescence-based assay for T. brucei PFK activity has been developed which uses luciferase to detect production of ADP. Traditional luciferase-based nucleotide detection reagents rely on ATP production as a direct substrate for the luciferase reaction; however, PFK catalyzes the transfer of a phosphate from ATP to F6P, resulting in the net depletion of ATP. To directly measure the ADP product of the PFK reaction, we used the ADP-Glo detection kit (Promega), which utilizes two separate reactions to 1) deplete all remaining uncatalyzed ATP and 2) convert all remaining ADP to ATP, which is then detected through a traditional luciferase-coupled reaction. Compounds were screened as a concentration-titration series that ranged from 57 uM to 0.7 nM.
NCGC Assay Protocol Summary: Substrate buffer was dispensed into white, solid 1536-well plates at 3uL/well in 0.1M triethanolamine (TEA) buffer, pH 8.0, containing final concentrations of 5 mM MgCl2, 0.01% Tween20, 0.5 mM fructose-6-phosphate (F6P) and 0.1mM ATP. Then, 23 nL of compounds or DMSO were delivered to each well using a pin tool. One uL T. brucei PFK (0.1M TEA, 0.01% Tween20, 0.1% bovine serum albumin (BSA) and 1.25nM PFK, final concentrations) was then dispensed, and plates were incubated at room temperature for 45 min. The luminescent detection reagent, ADP-Glo (Promega), was then added in two steps: the first reagent, ADP-Glo (which converts remaining uncatalyzed ATP), was added at 2.5uL/well and incubated for ten minutes at room temperature, and the second component, Kinase Detection reagent (which converts ADP to ATP as a substrate for luciferase-based luminescence), was added immediately after at 5uL/well, followed by one final ten minute room temperature incubation. The plates were measured on a ViewLux plate reader for luminescent signal using a clear filter with a one second exposure. The %Activity was determined from the corrected luminescence values. As no specific T. brucei PFK inhibitors have been identified in the literature, 1x (1.25nM) and 0x PFK enzyme controls (untreated) were included to normalize %Activity of identified inhibitors; 0x enzyme values corresponded to 100%Activity (full inhibition), while 1x PFK enzyme values were used to normalize 0%Activity (no inhibition). Concentration-response curves were fitted to the signals arising from the resulting luminescence. […]
Potency means the concentration at half of the fitted maximal effect.

Structure (SMILES)	activity change, negative = inhibition	Potency
Cc1cc(-c2ccccc2)nnc1NCCN1CCOCC1	-7.33%	–
CN(C)CCC[C@@]1(c2ccc(F)cc2)OCc2cc(C#N)ccc21	-0.96%	–
CC(=O)OC[C@H]1O[C@@H](n2ncc(=O)[nH]c2=O)[C@H](OC(C)=O)[C@@H]1OC(C)=O	-8.23%	–
Cc1ccc(S(=O)(=O)NC(=O)NC2CCCC2)cc1	-1.58%	–
CNCCCCOc1ccccc1Cc1ccccc1	0.927%	–
CCOC(=O)Nc1ccc2c(c1)N(C(=O)CCN1CCOCC1)c1ccccc1S2	8.4% [at 24.3 µM]	–
Clc1cccc(C(c2ccc3nc[nH]c3c2)n2ccnc2)c1 (stereo not given)	4.08%	–
CN(CCCN1c2ccccc2CCc2ccccc21)CC(=O)c1ccc(Cl)cc1	-9.54%	–
COc1cc(N)c(Cl)cc1C(=O)NC1CCN(Cc2ccccc2)CC1	-0.149% [at 24.3 µM]	–
C[C@@H](O)[C@H]1C(=O)N2C(C(=O)O)=C(S[C@@H]3CN[C@H](CNS(N)(=O)=O)C3)[C@H](C)[C@H]12	-7.61%	–
CCNC(=O)/C=C/c1cccc(Br)c1	0.693%	–
NC(=O)n1c(O)c(C(=O)c2cccs2)c2cc(Cl)ccc21	1.83%	–
CCOc1ccccc1OCCN[C@H](C)Cc1ccc(OC)c(S(N)(=O)=O)c1	3.14%	–
N#CCC(=O)NN	9.74%	–
C#C[C@]1(O)CC[C@H]2[C@@H]3CCc4cc(OC)ccc4[C@H]3CC[C@@]21C	-1.62%	–
NCc1ccccc1Sc1ccccc1CO	-6.54%	–
O=C1C(O)=C(O)C(=O)C(O)=C1O	-11%	–
CN1CCc2cccc3c2[C@H]1Cc1ccc(O)c(O)c1-3	–	12.6 µM (active)
Cc1cc2c(OCC(CNC(C)(C)C)OC(=O)c3ccccc3)cccc2[nH]1 (stereo not given)	-8.13%	–
CCCCCCCCCCCCSCCOCCO	4.94%	–

Structure (SMILES)	activity change, negative = inhibition	Potency
CCCCCN=C(N)N/N=C/c1c[nH]c2ccc(OC)cc12	-1.02%	–
NC(=S)N/N=C/c1cccnc1	4.16%	–
CCOC(=O)[C@H](CCc1ccccc1)N[C@@H](C)C(=O)N1[C@H](C(=O)O)C[C@H]2CCCC[C@@H]21	0.949%	–
Nc1ccc(S(=O)(=O)NCc2ccccc2)cc1	-4.84%	–
COc1ccc2c(c1)c1c3n2CCN(C)C3=NCC1	-8.29%	–
OC[C@H]1O[C@@H]2O[C@H]3[C@H](O)[C@@H](O)[C@@H](O[C@H]4[C@H](O)[C@@H](O)[C@@H](O[C@H]5[C@H](O)[C@@H](O)[C@@H](O[C@H]6[C@H](O)[C@@H](O)[C@@H](O[C@H]7[C@H](O)[C@@H](O)[C@@H](O[C@H]8[C@H](O)[C@@H](O)[C@@H](O[C@H]1[C@H](O)[C@H]2O)O[C@@H]8CO)O[C@@H]7CO)O[C@@H]6CO)O[C@@H]5CO)O[C@@H]4CO)O[C@@H]3CO	14.8%	–
O=[N+]([O-])c1cccc(S(=O)(=O)NCCNS(=O)(=O)c2cccc([N+](=O)[O-])c2)c1	4.87%	–
Cn1c(=O)c2[nH]c(Br)nc2n(C)c1=O	0%	–
COc1ccccc1N1CCN(CCCCNC(=O)c2ccc(-c3ccc(C(C)=O)cc3)cc2)CC1	5.32%	–
C#C[C@]1(O)CC[C@H]2[C@@H]3CCC4=CC(=O)CC[C@@H]4[C@H]3CC[C@@]21CC	-5.09%	–
COc1ccc(CCN(C)CCCN2CCc3cc(OC)c(OC)cc3CC2=O)cc1OC	6.49%	–
Cc1ncc(CO)c(C=O)c1O	-6.8%	–
CC1=C(C(=O)O)N2C(=O)[C@@H](NC(=O)[C@H](N)c3ccccc3)[C@H]2SC1	6.77%	–
FC1(F)C(F)(F)C(F)(F)C2(F)C(F)(F)C(F)(F)C(F)(F)C(F)(F)C2(F)C1(F)F (stereo not given)	0%	–
Cc1cc(C)cc(OCC2CNC(=O)O2)c1 (stereo not given)	9.48%	–
CC(C)[N+](C)(C)CC(O)COc1cccc2ccccc12 (stereo not given)	-1.2%	–
O=C(NC1CCN(CCc2c[nH]c3ccccc23)CC1)c1ccccc1	-7.05%	–
O=C(CCN1CCN2CCCC2C1)N1c2ccccc2Sc2ccc(Cl)cc21 (stereo not given)	12.8%	–
OCCOCCN1CCN(C2=Nc3ccccc3Sc3ccccc32)CC1	2.94%	–
CN(C)C(=O)Nc1ccc(Cl)c(Cl)c1	-16.2%	–
